Data: PubChem BioAssay (NCI)
The panel holds about 83,000 compounds, 20% with a hit somewhere; the sample as a whole holds those more often.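 Compound tested at a single concentration for 48 hours in 96-well plates; a percent growth value below 10 was scored as active.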 Active and inactive are the calls of the source.

Test system: MDA-MB-468 breast
Test: NCI-60 one-dose screen, 48 h (100 = growth as untreated, 0 = no growth, -100 = all killed)
Details: 10 µM unless noted

SMILES	growth
Cc1ccc2[nH]c(=O)c3c(c2c1)OC(N)=C(C#N)C31C(=O)c2cccc3cccc1c23 (stereo not given)	95.1% (inactive)
CNC(=O)c1cc(Oc2ccc3nc(NC(=O)c4cccc(OC(F)(F)F)c4)sc3c2)ccn1	46% (inactive)
CCCCC[C@H]1C/C=C2/C(=O)C=C[C@@H]2C/C=C\CCCC(=O)O[C@@H](CCCCC)C/C=C2/C(=O)C=C[C@@H]2C/C=C\CCCC(=O)O1	-27.8% (active)
O=C(NC1CCN(Cc2ccccc2)CC1)c1cc2nc(-c3ccc(Cl)s3)cc(C(F)(F)F)n2n1	-66.2% (active)
CCc1cccc2c3c(sc12)C(c1ccc(Cl)cc1)C(C#N)=C(/N=C/c1ccc(Cl)cc1)O3 (stereo not given)	-16.3% (active)
CN1CCN(Cc2ccc(C(=O)Nc3cncc(C#Cc4cnc5cccnn45)c3)cc2C(F)(F)F)CC1	61.1% (inactive)
N#CC(=C1SCS1)[N+](=O)[O-]	-4.62% (active)
COc1ccc2sc3c(NCCCNCCO)nc4ccccc4c3c(=O)c2c1	30.9% (inactive)
COc1ccc(-c2cc(-c3ccc(OC)c(OC)c3)nc(SCCCCCC(=O)NO)n2)cc1	54.8% (inactive)
CCOC(Cc1c(N)[nH]c(=S)[nH]c1=O)OCC	101% (inactive)
O=[N+]([O-])c1ccc(N/N=C(/C(=N/Nc2ccc([N+](=O)[O-])cc2)c2ccccc2)c2ccccc2)cc1	80.6% (inactive)
CC(C)(C)OC(=O)N1CCc2c(sc3ncnc(N/N=C/c4ccccc4Br)c23)C1	71.5% (inactive)
O=C(NC1CCCC1)c1ccc(N2CCC(NCc3cccc(C(F)(F)F)c3)CC2)cc1	77.7% (inactive)
Oc1ccc(Nc2ncnc3c2sc2ncccc23)cc1	21.3% (inactive)
O=C(CSc1nc2ccccc2[nH]1)c1ccc(N2CCOCC2)cc1	87.6% (inactive)
OCC1OC(n2cnc3c(NCc4ccco4)ncnc32)C(O)C1O (stereo not given)	-82.8% (active)
COC(=O)/C=C/C(=O)c1cc(C)cc(C)c1O	110% (inactive)
COc1ccc(-c2nc(SCC(C)C)nc(N/N=C\c3cccc([N+](=O)[O-])c3)c2C#N)cc1	58.1% (inactive)
CC(=O)Nc1cscc1NC(C)=O	95.1% (inactive)
Cc1nc2nc(C(F)(F)F)[nH]c2nc1C	102% (inactive)

SMILES	growth
CCOc1ccc(C(C)=O)cc1NC(=O)c1cccc(-c2nnn(CC)n2)c1	17.5% (inactive)
COc1cc(-c2nc3ccccc3[nH]2)ccc1OCC(=O)N=Nc1c(O)[nH]c2ccc(Cl)cc12	-78.9% (active)
COc1ccc(/C=C(/C(=O)N2CCN(c3ccccc3)CC2)c2cc(OC)c(OC)c(OC)c2)cc1N	11.7% (inactive)
Cc1ccc(-c2nc(N3CCNCC3)c3oc(-c4ccc(C)cc4)nc3n2)cc1	-33.5% (active)
CC1(C)CC(=O)c2c(ccc(C(=O)C[C@H](N)CO)c2N)O1	3.17% (active)
CC(C)C(=O)Nc1ccc(-c2nc(-c3cccc(OCCN4CCOCC4)c3)c(-c3ccnc(Br)c3)[nH]2)cc1	23.2% (inactive)
COc1cc2c(cc1O)C(=O)CCCC2	87.3% (inactive)
COc1ccc(/C(C)=C(\c2ccc(Cl)cc2)c2ccc(OCCN(C)C)cc2)cc1F	66.2% (inactive)
Cn1c(=O)c2[nH]c(C(O)c3ccc(Cl)cc3)nc2n(C)c1=O (stereo not given)	96.7% (inactive)
N#CC1C(=O)SC2c3ccccc3C(=O)c3ccccc3C12 (stereo not given)	89.4% (inactive)
NC(=S)N/N=C(/C=C/c1cn(-c2ccccc2)nc1-c1ccc(Cl)cc1)c1cc2ccccc2oc1=O	52.2% (inactive)
CN(C)CCN(Cc1ccccc1)c1ccc2ccccc2n1	92.6% (inactive)
COc1c(B(O)O)cccc1-c1nc2ccc3[nH]ncc3c2c2c1CCCC2	34% (inactive)
CCOC(=O)/C=c1\sc2n(c1=O)C1C(NN=2)N(CC)C(=O)N1CC (stereo not given)	48.4% (inactive)
Nc1ccccc1-c1ccn[nH]1	101% (inactive)
CCNCC(C)(C)O	115% (inactive)
Nc1ccc(-c2ccncc2)cc1NC(=O)N1CCCC1	94.2% (inactive)
CN(C)c1ccc(C(c2ccc(O)cc2)c2ccc(N(C)C)cc2)cc1	1.1% (active)
CC(C)N=C(N)/N=C(\N)Nc1ccc2ccc3ccccc3c2c1	-91.1% (active)
Cc1cc(C#Cc2ccc(C(C)(C)C)cc2)ccc1-n1c(/C=C/c2c(Cl)cccc2Cl)nc2ccccc2c1=O	91.1% (inactive)
